Experimental data as given in PubChem BioAssay (Tox21).
Records with an inconclusive call do not appear. The source made the active and inactive calls. Unless noted, calls follow the shape of the dose curve; as a rule, active = well fitted curve in the direction sought with a large enough effect in the repeat runs; inconclusive = weak or mixed curves; inactive = no such curve, though single readings can be large; an effect the other way counts as inactive or inconclusive.

Assays:
[1] = Human pregnane X receptor (PXR) small molecule agonists, qHTS cell viability counter screen (AID 1346977); also: nearly all actives have a fitted effect of over 50% in size; also: potency is read from the fitted curve at half-maximal effect
How it was run: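 PXR-Luc HepG2, 2,000 cells/well, 5% charcoal-stripped FBS; 5hr settle; cpd 24hr, 37C/5% CO2; CellTiter-Fluor at 23hr, read 1hr later (fluorescence).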

[2] = Caspase-3/7 induction in HepG2 cells by small molecules, qHTS assay (AID 1346978); also: nearly all actives have a fitted effect of over 15% in size; also: potency is read from the fitted curve at half-maximal effect
How it was run: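 Wild-type HepG2 cells (2,000/well) were settled 5 h at 37 C, 5% CO2, then exposed to compounds in DMSO for 17 h. Caspase-3/7 activity was read by luminescence 30 min after adding Caspase-Glo 3/7 reagent at room temperature.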

[3] = Caspase-3/7 induction in CHO-K1 cells by small molecules, qHTS cell viability counter screen (AID 1346979); also: nearly all actives have a fitted effect of over 35% in size; also: potency is read from the fitted curve at half-maximal effect
How it was run: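 Cells (CHO-K1, wild type) are plated at 1,500 per well and incubated 5hr. Test compounds in DMSO are then pinned in, followed by 16hr at 37C and 5% CO2. Viability is read by CellTiter-Fluor fluorescence after 1hr.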

[4] = Caspase-3/7 induction in CHO-K1 cells by small molecules, qHTS assay (AID 1346980); also: nearly all actives have a fitted effect of over 15% in size; also: potency is read from the fitted curve at half-maximal effect
How it was run: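 Wild-type cells were seeded at 1,500 per well and settled 5 hr at 37 C, 5% CO2, then exposed to DMSO-dissolved compounds for 17 hr. Caspase-Glo 3/7 reagent was added, and luminescence was read after 30min at room temperature.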

[5] = Caspase-3/7 induction in HepG2 cells by small molecules, qHTS cell viability counter screen (AID 1346981); also: nearly all actives have a fitted effect of over 30% in size; also: potency is read from the fitted curve at half-maximal effect
How it was run: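 Steps: seed 2,000 HepG2 cells per well; incubate 5 hr at 37 C; pin-add compounds in DMSO; incubate 16 hr; add CellTiter-Fluor; after 1 hr at 37 C and 5% CO2, read fluorescence.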

[6] = biological target: Thyrotropin-releasing hormone receptor (Homo sapiens) (UniProt P34981); test: qHTS assay to identify small molecule agonists of the thyrotropin-releasing hormone receptor (TRHR) signaling pathway (AID 1346891; calls by dose curve; also: series mostly up to about 58 µM)
How it was run: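 Intracellular calcium rise, read as fluorescence every second for 3 min, served as the agonist signal in dye-loaded HEK293 cells expressing TRHR; each compound ran at 15 concentrations in triplicate.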

[7] = biological target: Nuclear receptor subfamily 1 group I member 2 (Homo sapiens) (UniProt O75469); test: Human pregnane X receptor (PXR) small molecule agonists, qHTS assay (AID 1346982); also: nearly all actives have a fitted effect of over 35% in size; also: potency is read from the fitted curve at half-maximal effect
How it was run: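 Agonist mode qHTS: PXR-Luc HepG2 cells plated 5 hr before DMSO-dissolved compounds were pinned in, cultured 24 hr at 37 C, 5% CO2; ONE-Glo luminescence readout.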

[8] = biological target: Nuclear receptor subfamily 1 group I member 2 (Rattus norvegicus) (UniProt Q9R1A7); test: Rat pregnane X receptor (rPXR) activation by small molecules, qHTS assay (AID 1346983); details: rPXR luciferase reporter cells, One-Glo luminescence, 24 h; max activation: stronger effect = higher value; also: nearly all actives have a fitted effect of over 20% in size
How it was run: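 Cell-based rPXR luciferase reporter assay, 2,000 cells per well, rested 5hr at 37 C before compound addition in DMSO, then 24 hr at 37 C. One-Glo reagent was added and luminescence read after 30 min at room temperature.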

[9] = biological target: Nuclear receptor subfamily 1 group I member 2 (Homo sapiens) (UniProt O75469); test: CYP3A4 induction through human pregnane X receptor (PXR) by small molecules, qHTS assay (AID 1346984); also: nearly all actives have a fitted effect of over 40% in size; also: potency is read from the fitted curve at half-maximal effect
How it was run: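 Steps: seed DPX-2 cells, 5 hr at 37C; pin-transfer compounds; 24 hr at 37C; add Luciferin-IPA (3uM final), 3 hr at 37C; add One-Glo, 30 min RT; read luminescence.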

[10] = biological target: Nuclear receptor subfamily 1 group I member 2 (Homo sapiens) (UniProt O75469); test: Human pregnane X receptor (PXR) activation by small molecules, qHTS assay (AID 1346985); also: nearly all actives have a fitted effect of over 40% in size
How it was run: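 DPX-2 cells (HepG2 co-transfected with a PXR response element and a CYP3A4-promoter luciferase construct) were seeded at 2,000 per well, rested 5 hr at 37C, then exposed to DMSO-dissolved compounds for 24 hr. Activation was read as luciferase luminescence.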
% is scaled to controls: 0 for no effect and ±100 for the full control effect.

Chain of Nuclear receptor subfamily 1 group I member 2 (Rattus norvegicus) (Q9R1A7 whole entry, looked up): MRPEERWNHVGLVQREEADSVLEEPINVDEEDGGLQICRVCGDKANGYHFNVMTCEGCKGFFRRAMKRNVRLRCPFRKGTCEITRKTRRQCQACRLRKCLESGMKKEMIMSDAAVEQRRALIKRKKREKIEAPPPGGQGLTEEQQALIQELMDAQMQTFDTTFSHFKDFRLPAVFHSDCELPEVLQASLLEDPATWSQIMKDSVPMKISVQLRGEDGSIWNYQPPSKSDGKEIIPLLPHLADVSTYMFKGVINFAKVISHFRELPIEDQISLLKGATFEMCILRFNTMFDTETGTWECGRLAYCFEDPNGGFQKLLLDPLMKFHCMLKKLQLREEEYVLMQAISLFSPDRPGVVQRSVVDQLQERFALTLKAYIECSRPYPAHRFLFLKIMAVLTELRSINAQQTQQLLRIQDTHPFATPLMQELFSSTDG
Chain of Thyrotropin-releasing hormone receptor (Homo sapiens) (P34981 whole entry, looked up): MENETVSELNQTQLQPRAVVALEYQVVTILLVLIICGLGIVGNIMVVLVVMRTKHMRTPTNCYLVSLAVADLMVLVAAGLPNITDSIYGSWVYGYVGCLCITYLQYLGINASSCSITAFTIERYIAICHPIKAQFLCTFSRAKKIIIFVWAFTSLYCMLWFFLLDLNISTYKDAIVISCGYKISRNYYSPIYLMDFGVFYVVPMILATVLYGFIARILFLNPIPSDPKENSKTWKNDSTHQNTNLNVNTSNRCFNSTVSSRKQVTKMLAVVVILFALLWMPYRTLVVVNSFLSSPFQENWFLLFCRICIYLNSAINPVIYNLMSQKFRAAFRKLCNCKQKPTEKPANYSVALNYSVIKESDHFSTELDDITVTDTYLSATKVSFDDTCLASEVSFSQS
Chain of Nuclear receptor subfamily 1 group I member 2 (Homo sapiens) (O75469 whole entry, looked up): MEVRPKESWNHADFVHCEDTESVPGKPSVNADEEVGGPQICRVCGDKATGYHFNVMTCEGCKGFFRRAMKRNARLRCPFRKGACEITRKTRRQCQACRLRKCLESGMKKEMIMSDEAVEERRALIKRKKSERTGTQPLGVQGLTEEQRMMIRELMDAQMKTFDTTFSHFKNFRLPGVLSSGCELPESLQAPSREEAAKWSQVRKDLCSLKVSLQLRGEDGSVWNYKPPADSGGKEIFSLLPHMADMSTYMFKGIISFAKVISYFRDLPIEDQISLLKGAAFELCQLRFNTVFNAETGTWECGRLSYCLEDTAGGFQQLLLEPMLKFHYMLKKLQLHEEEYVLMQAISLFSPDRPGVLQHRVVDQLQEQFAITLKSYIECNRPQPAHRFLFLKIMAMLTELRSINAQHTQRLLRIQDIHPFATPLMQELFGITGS

CCOC(=O)C1=C(C)NC(C)=C(C(=O)OC)C1c1cccc(Cl)c1Cl (stereo unspecified)
inactive: Potency [1] | Potency [2] | Potency [4] | Potency [5]
active: Potency [3] 13.3 µM

O=C1c2ccccc2C(=O)C1c1nc2ccccc2c(Br)c1O
inactive: Potency [6] | Potency [1] | Potency [2] | Potency [4]
active: Potency [7] 61.1 µM

OC[C@H]1O[C@@H](n2cnc3c(=S)nc[nH]c32)[C@H](O)[C@@H]1O
active: Potency [7] 11.9 µM
inactive: Potency [6] | Potency [2] | Potency [3] | Potency [4] | Potency [5] | max activation [8] -1.15% | Potency [9] | Potency [10]

O=C1c2ccccc2C(=O)C1(O)O
inactive: Potency [6] | Potency [4]
active: Potency [3] 54.8 µM | Potency [7] 61.4 µM

Nc1nc2ccc([N+](=O)[O-])cc2s1
active: Potency [3] 47.2 µM | Potency [5] 61.1 µM | Potency [7] 30.6 µM
inactive: Potency [6] | Potency [2] | Potency [4]

CN1C(C(=O)Nc2ccccn2)=C(O)c2sccc2S1(=O)=O
inactive: Potency [6] | Potency [1] | Potency [2] | Potency [4] | Potency [5] | Potency [7] | max activation [8] -1.49% | Potency [9] | Potency [10]

Oc1cccc(O)c1O
inactive: Potency [6] | Potency [2] | Potency [4] | max activation [8] -5.99% | Potency [9] | Potency [10]
active: Potency [7] 60.6 µM

CCCCCCCCOc1ccc(C(=O)O)cc1
inactive: Potency [6] | Potency [2] | Potency [4] | Potency [5]
active: Potency [7] 60.4 µM

COc1cc(Nc2c(C#N)cnc3cc(OCCCN4CCN(C)CC4)c(OC)cc23)c(Cl)cc1Cl
inactive: Potency [4]
active: Potency [1] 11.9 µM | Potency [2] 11.9 µM | Potency [3] 29.8 µM | Potency [5] 13.3 µM

CN1C(=O)c2ccccc2C1=O
inactive: Potency [6] | Potency [1] | Potency [2] | Potency [4] | Potency [5] | Potency [7]

CC(=O)OCCN(CCOC(C)=O)c1ccc(N=Nc2ccc([N+](=O)[O-])cc2C#N)cc1
active: Potency [3] 54.5 µM
inactive: Potency [6] | Potency [2] | Potency [4]

CCOC(=O)c1ccccc1C(=C1C=C(Br)C(=O)C(Br)=C1)c1cc(Br)c(O)c(Br)c1
inactive: Potency [6] | Potency [2] | Potency [4]
active: Potency [7] 51.3 µM

CCCCCCNC(=O)n1cc(F)c(=O)[nH]c1=O
active: Potency [7] 15 µM | Potency [9] 0.794 µM
inactive: Potency [6] | Potency [1] | Potency [2] | Potency [4] | max activation [8] -10.4%

CN1CCCC(CC2c3ccccc3Sc3ccccc32)C1 (stereo unspecified)
active: Potency [1] 29.8 µM
inactive: Potency [6] | Potency [4] | Potency [5] | Potency [7] | max activation [8] -1.72% | Potency [10]

O=C=Nc1cccc(C(F)(F)F)c1
inactive: Potency [6] | Potency [2] | Potency [4] | Potency [5]

CC1=Nc2ccc3ccccc3c2C1(C)C
active: Potency [7] 30.6 µM
inactive: Potency [6] | Potency [2] | Potency [4]

COc1cc(N)c(Cl)cc1C(=O)NC1CCN(CCCOc2ccc(F)cc2)CC1OC (stereo unspecified)
active: Potency [1] 29.8 µM
inactive: Potency [6] | Potency [2] | Potency [4] | Potency [7] | max activation [8] -2.9% | Potency [10]

CC(=O)c1ccc([N+](=O)[O-])cc1
inactive: Potency [1] | Potency [2] | Potency [3] | Potency [4] | Potency [5]

CCCCN(CCN(CCCC)C(=O)N1CCOCC1)C(=O)N1CCOCC1
inactive: Potency [6] | Potency [2] | Potency [3] | Potency [4] | Potency [5]

CC(C)(C)C(=O)C(=O)O
inactive: Potency [6] | Potency [2] | Potency [3] | Potency [4] | Potency [5]

CN1CC(=O)N2[C@H](c3ccc4c(c3)OCO4)c3[nH]c4ccccc4c3C[C@@H]2C1=O
inactive: Potency [6] | Potency [1] | Potency [2] | Potency [4] | Potency [5] | max activation [8] 0.614%

C/C=C\C/C=C/CCCCCCCCOC(C)=O
inactive: Potency [6] | Potency [1] | Potency [2] | Potency [4] | Potency [5]
active: Potency [7] 61.1 µM

Cc1ccco1
inactive: Potency [1] | Potency [2] | Potency [3] | Potency [4] | Potency [5] | Potency [7]

O=C(OCC(O)CO)c1ccccc1Nc1ccnc2cc(Cl)ccc12 (stereo unspecified)
inactive: Potency [6] | Potency [2] | Potency [4] | Potency [5] | max activation [8] -2.2% | Potency [9] | Potency [10]
active: Potency [1] 26.6 µM | Potency [7] 11.9 µM

O=[N+]([O-])c1ccc(O/N=C/c2cc(Br)c(O)c(Br)c2)c([N+](=O)[O-])c1
active: Potency [1] 30.5 µM | Potency [3] 15.3 µM | Potency [5] 27.2 µM
inactive: Potency [2] | Potency [4]

Oc1ccc(Cl)c2cccnc12
active: Potency [3] 6.68 µM | Potency [4] 6.68 µM | Potency [9] 2.51 µM
inactive: Potency [6] | Potency [2] | Potency [5] | max activation [8] -0.0207% | Potency [10]

COC(=O)c1nc(Cl)c(Cl)nc1N
active: Potency [3] 8.41 µM | Potency [7] 10.6 µM
inactive: Potency [6] | Potency [2] | Potency [4]

C[C@@H]1CN(CCCn2c3ccccc3c3ccccc32)C[C@H](C)N1
inactive: Potency [6] | Potency [7] | max activation [8] -9.24%
active: Potency [1] 29.8 µM | Potency [3] 29.8 µM | Potency [5] 29.8 µM

C/C=C(/C(=C/C)c1ccc(O)cc1)c1ccc(O)cc1
inactive: Potency [6] | Potency [1] | Potency [4] | Potency [7] | max activation [8] 0.107% | Potency [9] | Potency [10]
